# Measured values taken from PubChem BioAssay.
# Where “and” joins values, the source holds several entries; their conditions need not be identical. Equal values may be shown once. Calls of active or inactive are those of the source.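 The calls were made as follows, unless noted: active = compound raises insulin release from rat beta cells at 5 mM glucose, no numeric limit stated; inactive = the rest.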
# Assays:
# [1] = system: Hepatitis C virus NS3 helicase; assay: HCV NS3 helicase inhibitors, primary screen, biochemical, fluorescence polarization, LOPAC1280 library (AID 687035; in the data active = inhibition above about 37%); settings: Purified HCV NS3 helicase, Cy5-dT15 ssDNA binding fluorescence polarization; stronger effect = higher value; concentration not given here
# [2] = Cy5 fluorescence quenching or enhancement artefacts, artefact control for HCV NS3 helicase inhibitor project, biochemical, LOPAC1280 (AID 687037; call rule not given here); settings: Cy5-DNA-NS3h complex fluorescence interference counterscreen
# [3] = stimulators of nuclear beta-catenin in C2C12, primary screen, imaging, WNT3A-conditioned medium, mouse C2C12, NPC library (AID 1117326; in the data active = nuclear beta-catenin stimulation mostly above about 4.2%, no sharp cut-off; inactive = mostly below about 10%); settings: stronger effect = higher value
# [4] = stimulators of insulin release from INS-1E, primary screen, cell-based, 5 mM glucose, NPC library (AID 1117329); settings: rat INS-1E insulin secretion, at 10 µM, stronger effect = higher value
# [5] = growth inhibition of GSK3B-pretreated HCT116 cells – cell-based, CellTiter-Glo, 0.2 to 20 µM (AID 1117336;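 active = compounds lowering colon cancer cell viability after pretreatment blocking the GSK3B kinase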); settings: HCT116 viability after GSK3B inhibitor, at 20 µM, stronger effect = higher value
# [6] = inhibition of endothelial tube formation, primary screen, imaging, VEGF stimulated, CD31 staining, tube area, NPC library (AID 1117340;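 active = compound that reduces growth-factor-driven endothelial tube area in a mixed cell culture, no cutoff stated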); settings: VEGF-stimulated ADSC/ECFC co-culture, at 10 µM, stronger effect = higher value
# [7] = glucagon-like peptide 1 release enhancers, primary assay, NCI-H716 cell line, NPC library (AID 1117341;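 active = compound raises GLP1 secretion from the human gut endocrine cells, with no numeric limit stated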); settings: NCI-H716 cells, at 10 µM, stronger effect = higher value
# [8] = HCT116 colon cancer cell growth inhibition, primary screen, CellTiter-Glo luminescence, NPC library (AID 1117342;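 active = compounds that lower survival of HCT116 colon cancer cells in the luminescence readout, no numeric limit stated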); settings: at 20 µM (top of the series)
# [9] = CellTiter-Glo luminescent readout of SW480 viability loss, NPC library primary (AID 1117343;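 active = compounds that lower viability of the colon cancer cells in the luminescence readout, with no numeric limit stated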); settings: CellTiter-Glo luminescence; at 20 µM (top of the series)
# [10] = decreased DLD-1 cellular survival, CellTiter-Glo luminescent readout, NPC compound collection, primary HTS (AID 1117346;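 active = compounds that lower survival of DLD-1 colon cancer cells in the luminescence readout, no cutoff given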); settings: DLD-1 viability, CellTiter-Glo luminescence; at 20 µM (top of the series)
# [11] = system: Aerobactin synthetase IucA (Klebsiella pneumoniae, hypervirulent); assay: IucA enzyme inhibition, biochemical, LOPAC library, absorbance readout (AID 1346212; call rule not given here;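 also: 100% = no compound wells and 0% = no enzyme wells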); settings: IucA enzyme assay, absorbance (OD) readout; stronger effect = lower value;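 tested at 8 µM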
# [12] = sensitizers of A549 cells to miR-34 induction, primary screen, imaging, A549 dox-inducible miR-34, nuclei and caspase counts (AID 1347080;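 active = compounds whose cell count with miR-34 switched on is under 0.7 times the count with it off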); settings: A549 miR-34 inducible, Hoechst nuclei count, 48 h
# [13] = viability rescue of complex I mutant cybrids, primary screen, cell-based, galactose medium, ATP luminescence (AID 1645843;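 active = z-score of at least 1.8 in each of two replicates, scored against plate mean and spread of sample wells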;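 also: positive z means more ATP and so rescue of galactose-driven cybrid death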); settings: complex I mutant cybrid cells, 72 h, stronger effect = higher value
# [14] = hESC survival regulators, cell-based (AID 493140; call rule not given here;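 also: cells exposed to compounds for four days before counting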); settings: human embryonic stem cell survival screen; stronger effect = higher value
# [15] = liver-stage malaria parasite growth inhibition, primary screen, cell-based, HepG2, luciferase luminescence, HepG2 viability (AID 624349; in the data active = parasite load remaining mostly below about 12%, no sharp cut-off; inactive = mostly above about 10%;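 also: 100% = mean of DMSO negative control wells on the same plate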); settings: P. berghei liver stage in HepG2, luciferase luminescence, concentration not given here; parasite load remaining: stronger effect = lower value; viability: measured here: HepG2 viability without parasites
# [16] = survival rescue of mitochondrial mutant cells in low glucose, primary screen, MELAS cybrids, Rieske KO mouse fibroblasts, CellTiter-Glo (AID 1508586;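 active = mean z-score across replicates of 1.96 or higher in either the MELAS or the Rieske mutant cell line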;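 also: z relative to plate mean and SD of compound and empty wells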)
# [17] = target: NAD(+) hydrolase SARM1 (Homo sapiens) (UniProt Q6SZW1); assay: SARM1 TIR NADase inhibitors, cell lysate, NAD-Glo luminescence (AID 1508614;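 active = compound whose remaining NAD level is above about 45 nM, limit read from the data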;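 also: higher remaining NAD means stronger inhibition of SARM1 NADase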); settings: SAM-TIR HEK293T lysate NADase, at 1 µM, stronger effect = higher value
# [18] = measured here: relative caspase fold change +Dox/-Dox
# [19] = measured here: total cells with miR-34 induction, stronger effect = lower value
# [20] = measured here: total cells without miR-34 induction
# [21] = MELAS cybrid survival, CellTiter-Glo 48 h, stronger effect = higher value
# [22] = Rieske KO mouse fibroblast survival, CellTiter-Glo 72 h
# NAD(+) hydrolase SARM1 (Homo sapiens), sequence (Q6SZW1 whole entry, looked up): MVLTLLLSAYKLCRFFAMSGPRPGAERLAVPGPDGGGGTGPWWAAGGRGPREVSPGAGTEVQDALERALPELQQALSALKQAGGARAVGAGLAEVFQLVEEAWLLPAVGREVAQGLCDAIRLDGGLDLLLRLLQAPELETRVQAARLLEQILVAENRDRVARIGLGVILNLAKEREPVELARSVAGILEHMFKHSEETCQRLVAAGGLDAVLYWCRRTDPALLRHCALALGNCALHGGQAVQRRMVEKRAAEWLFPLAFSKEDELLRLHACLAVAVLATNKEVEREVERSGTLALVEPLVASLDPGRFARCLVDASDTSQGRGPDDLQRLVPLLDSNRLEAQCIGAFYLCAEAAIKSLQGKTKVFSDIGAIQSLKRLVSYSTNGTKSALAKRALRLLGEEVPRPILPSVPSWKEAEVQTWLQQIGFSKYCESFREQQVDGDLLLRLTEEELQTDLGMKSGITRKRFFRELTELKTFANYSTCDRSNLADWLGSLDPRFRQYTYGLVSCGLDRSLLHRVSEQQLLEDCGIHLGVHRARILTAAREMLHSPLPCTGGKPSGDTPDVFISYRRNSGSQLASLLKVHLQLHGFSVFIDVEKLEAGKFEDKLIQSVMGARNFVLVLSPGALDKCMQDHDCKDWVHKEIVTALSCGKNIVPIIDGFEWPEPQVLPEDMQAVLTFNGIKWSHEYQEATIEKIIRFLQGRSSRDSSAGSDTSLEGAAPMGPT
smiles,measurement,setting,value
CCCN1CCC[C@@H]2Cc3nc(N)ncc3C[C@H]21,inhibition,[1],-1% (inactive)
same,fluorescence ratio (interference),[2],1 (inactive)
same,nuclear beta-catenin stimulation,[3]; at 10 µM,4.8% (inactive)
same,nuclear beta-catenin stimulation,"[3]; stimulation, at 2 µM",-0.2%
same,insulin secretion stimulation,[4],-0.2% (inactive)
same,viability decrease,[5],-24.3% (inactive)
same,tube area decrease,[6],-0.4% (inactive)
same,GLP1 secretion stimulation,[7],-2.2% (inactive)
same,inhibition of viability,[8],-3.2% (inactive)
same,viability decrease (inhibition),[9],-4.6% (inactive)
same,viability decrease (inhibition),[10],-14.6% (inactive)
same,remaining activity,[11],118% (inactive)
same,fold change,[12]; stronger effect = lower value,0.958 (inactive)
same,fold change,[12]; [18],2.12
same,cell count,[12]; [19],9790
same,cell count,[12]; [20],10200
same,z-score,[13],0.925 (inactive)
CC(=O)OCC1=C(C(=O)O)N2C(=O)[C@@H](N)[C@H]2SC1,survival,[14],9.33 (inactive)
same,parasite load remaining,[15],107% (inactive) and 94.3% (inactive)
same,viability,[15],91.6% and 74.9%
same,nuclear beta-catenin stimulation,[3]; at 10 µM,-0.8% (inactive)
same,nuclear beta-catenin stimulation,"[3]; stimulation, at 2 µM",0.2%
same,insulin secretion stimulation,[4],-2.9% (inactive)
same,viability decrease,[5],27.2% (inactive)
same,tube area decrease,[6],10.2% (inactive)
same,GLP1 secretion stimulation,[7],1.9% (inactive)
same,inhibition of viability,[8],-5.2% (inactive)
same,viability decrease (inhibition),[9],82.6% (active)
same,viability decrease (inhibition),[10],29.3% (inactive)
same,fold change,[12]; stronger effect = lower value,0.918 (inactive)
same,fold change,[12]; [18],1.55
same,cell count,[12]; [19],8570
same,cell count,[12]; [20],9340
same,z-score,[16]; [21],0.366 (inactive)
same,z-score,[16]; [22],-0.158
CN(C)CCc1ccc(O)cc1,nuclear beta-catenin stimulation,[3]; at 10 µM,-0.3% (inactive)
same,nuclear beta-catenin stimulation,"[3]; stimulation, at 2 µM",1.5%
same,insulin secretion stimulation,[4],-0.4% (inactive)
same,viability decrease,[5],1.5% (inactive)
same,tube area decrease,[6],4.1% (inactive)
same,GLP1 secretion stimulation,[7],1.1% (inactive)
same,inhibition of viability,[8],4.7% (inactive)
same,viability decrease (inhibition),[9],1.9% (inactive)
same,viability decrease (inhibition),[10],-0.4% (inactive)
same,fold change,"[12]; stronger effect = lower value, cell number ratio, induced over uninduced",0.908 (inactive)
same,fold change,[12]; [18],0.849
same,cell count,[12]; [19],9070
same,cell count,[12]; [20],9990
same,z-score,[16]; [21],-0.277 (inactive)
same,z-score,[16]; [22],0.765
C#C[C@]1(O)CC[C@H]2[C@@H]3CCC4=CC(=O)CCC4=C3C=C[C@@]21CC,parasite load remaining,[15],55.7% (inactive)
same,viability,[15],102%
same,nuclear beta-catenin stimulation,[3]; at 10 µM,-0.6% (inactive)
same,nuclear beta-catenin stimulation,"[3]; stimulation, at 2 µM",0.3%
same,insulin secretion stimulation,[4],0.7% (inactive)
same,viability decrease,[5],14.5% (inactive)
same,tube area decrease,[6],41.9% (active)
same,GLP1 secretion stimulation,[7],2.8% (inactive)
same,inhibition of viability,[8],26.1% (inactive)
same,viability decrease (inhibition),[9],16% (inactive)
same,viability decrease (inhibition),[10],-9.5% (inactive)
same,fold change,[12]; stronger effect = lower value,0.886 (inactive)
same,fold change,[12]; [18],1.01
same,cell count,[12]; [19],9780
same,cell count,[12]; [20],11000
same,z-score,[16]; [21],0.0912 (inactive) and 0.694 (inactive)
same,z-score,[16]; [22],0.385 and 1.43
same,z-score,[13],0.24 (inactive)
CCN[C@@H](C)Cc1cccc(C(F)(F)F)c1,nuclear beta-catenin stimulation,[3]; at 10 µM,3% (inactive)
same,nuclear beta-catenin stimulation,"[3]; stimulation, at 2 µM",2.2%
same,insulin secretion stimulation,[4],8.8% (inactive)
same,viability decrease,[5],-3.65% (inactive)
same,tube area decrease,[6],29.2% (active)
same,GLP1 secretion stimulation,[7],1.3% (inactive)
same,inhibition of viability,[8],-3.9% (inactive)
same,viability decrease (inhibition),[9],17.9% (inactive)
same,viability decrease (inhibition),[10],-6.6% (inactive)
same,z-score,[16]; [21],-1.11 (inactive)
same,z-score,[16]; [22],0.177
CCCCCCCCOC(=O)c1ccccc1C(=O)OCCCCCCCC,nuclear beta-catenin stimulation,[3]; at 10 µM,3.1% (inactive)
same,nuclear beta-catenin stimulation,"[3]; stimulation, at 2 µM",-1.3%
same,insulin secretion stimulation,[4],0.05% (inactive)
same,viability decrease,[5],5.3% (inactive)
same,GLP1 secretion stimulation,[7],-0.4% (inactive)
same,inhibition of viability,[8],32% (inactive)
same,viability decrease (inhibition),[9],-4.6% (inactive)
same,viability decrease (inhibition),[10],3.6% (inactive)
O=C(CCCN1CCC(n2c(=O)[nH]c3ccccc32)CC1)c1ccc(F)cc1,survival,[14],11.5 (inactive)
same,parasite load remaining,[15],-5.69% (inactive) and 52.9% (inactive)
same,viability,[15],105% and 74.8%
same,nuclear beta-catenin stimulation,[3]; at 10 µM,4.7% (inactive)
same,nuclear beta-catenin stimulation,"[3]; stimulation, at 2 µM",3%
same,insulin secretion stimulation,[4],0.7% (inactive)
same,viability decrease,[5],-40.8% (inactive)
same,tube area decrease,[6],8% (inactive)
same,GLP1 secretion stimulation,[7],2.9% (inactive)
same,inhibition of viability,[8],19.9% (inactive)
same,viability decrease (inhibition),[9],29.4% (inactive)
same,viability decrease (inhibition),[10],2.6% (inactive)
same,fold change,[12]; stronger effect = lower value,0.825 (inactive)
same,fold change,[12]; [18],1.64
same,cell count,[12]; [19],7580
same,cell count,[12]; [20],9190
same,z-score,[16]; [21],0.0917 (inactive)
same,z-score,[16]; [22],-0.147
CC(C)(O)C(Cl)(Cl)Cl,nuclear beta-catenin stimulation,[3]; at 10 µM,-0.2% (inactive)
same,nuclear beta-catenin stimulation,"[3]; stimulation, at 2 µM",0.8%
same,insulin secretion stimulation,[4],-2.2% (inactive)
same,viability decrease,[5],-5.6% (inactive)
same,tube area decrease,[6],1.4% (inactive)
same,GLP1 secretion stimulation,[7],1.1% (inactive)
same,inhibition of viability,[8],4.4% (inactive)
same,viability decrease (inhibition),[9],14% (inactive)
same,viability decrease (inhibition),[10],6.7% (inactive)
same,fold change,[12]; stronger effect = lower value,0.973 (inactive)
same,fold change,[12]; [18],0.817
same,cell count,[12]; [19],7820
same,cell count,[12]; [20],8030
same,remaining NAD,[17],10 nM (inactive)
NCc1cccnc1,nuclear beta-catenin stimulation,[3]; at 10 µM,0.8% (inactive)
same,nuclear beta-catenin stimulation,"[3]; stimulation, at 2 µM",1.2%
same,insulin secretion stimulation,[4],-1.3% (inactive)
same,viability decrease,[5],16.9% (inactive)
same,tube area decrease,[6],-11.1% (inactive)
same,GLP1 secretion stimulation,[7],0% (inactive)
same,inhibition of viability,[8],-22.4% (active)
same,viability decrease (inhibition),[9],1.8% (inactive)
same,viability decrease (inhibition),[10],-13.1% (inactive)
same,fold change,[12]; stronger effect = lower value,0.867 (inactive)
same,fold change,[12]; [18],0.915
same,cell count,[12]; [19],7820
same,cell count,[12]; [20],9010
same,remaining NAD,[17],10 nM (inactive)
[N-]=[N+]=CC(=O)OC[C@H](N)C(=O)O,nuclear beta-catenin stimulation,[3]; at 10 µM,-2.7% (inactive)
same,nuclear beta-catenin stimulation,"[3]; stimulation, at 2 µM",-2.4%
same,insulin secretion stimulation,[4],-0.2% (inactive)
same,viability decrease,[5],50.2% (active)
same,tube area decrease,[6],12.9% (inactive)
same,GLP1 secretion stimulation,[7],-1.4% (inactive)
same,inhibition of viability,[8],77.9% (active)
same,viability decrease (inhibition),[9],104% (active)
same,viability decrease (inhibition),[10],57.8% (active)
same,remaining NAD,[17],10 nM (inactive)
ClC1=C(Cl)C2(Cl)C(CBr)CC1(Cl)C2(Cl)Cl (stereo unspecified),nuclear beta-catenin stimulation,[3]; at 10 µM,1.7% (inactive)
same,nuclear beta-catenin stimulation,"[3]; stimulation, at 2 µM",5.3%
same,insulin secretion stimulation,[4],0.2% (inactive)
same,GLP1 secretion stimulation,[7],16.3% (inactive)
O=C(NC(=O)c1c(F)cccc1F)Nc1ccc(Cl)c(Oc2ncc(C(F)(F)F)cc2Cl)c1,nuclear beta-catenin stimulation,[3]; at 10 µM,1.2% (inactive)
same,nuclear beta-catenin stimulation,"[3]; stimulation, at 2 µM",-0.3%
same,insulin secretion stimulation,[4],0.25% (inactive)
same,GLP1 secretion stimulation,[7],-8.7% (inactive)
